The record followed here is PubChem BioAssay (NCI).

The panel holds about 83,000 compounds, 20% with a hit somewhere; the sample as a whole holds those more often.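 Treatment: one concentration, 48 hours, 96-well format. Scoring: percent growth, with anything below 10 considered active.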 A number with no mark means an inactive call. Calls of active or inactive are those of the source.

Some test systems named below: EKVX NSCLC; SN12C renal; UO-31 renal; TK-10 renal; ACHN renal; A498 renal; CCRF-CEM leukemia; MOLT-4 leukemia; CAKI-1 renal.
Holding throughout (test): NCI-60 one-dose screen, 48 h (100 = growth as untreated, 0 = no growth, -100 = all killed)
Holding throughout (conditions): 10 µM unless noted

`C1=C\CCCCN2CC[C@H]3[C@H](CCCC/C=C\CCCN4C[C@@H](CCCCC/1)C[C@@H]3C4)C2`: the growth is 108% in the experiment with EKVX NSCLC; 81.2% in the experiment on SN12C renal; 14.6% in the experiment on UO-31 renal; 109% with TK-10 renal; 23.4% with ACHN renal; -11.8% (active) with A498 renal. Besides, in the experiment on CCRF-CEM leukemia, the growth was 7.61% (active).

Consider `Cc1cc(C)c([O-])c(CN(C)CCN(C)Cc2cc(C)cc(C)c2[O-])c1.O=C([O-])c1cccc(C(=O)[O-])n1.[Ti+4]`, for which the growth in the experiment with EKVX NSCLC is 27.1%; with SN12C renal, 27.4%; in the experiment on UO-31 renal, -9.59% (active); with TK-10 renal, -20.6% (active); in the experiment on ACHN renal it was 19.4%; with A498 renal it was -86.2% (active). Further, the growth in the experiment on CCRF-CEM leukemia was -2.1% (active); with MOLT-4 leukemia, -5% (active).

With `CC(=O)[C@@]1(O)[C@H](C)C[C@H]2[C@@H]3C=C(C)C4=Cc5c(cnn5-c5ccccc5)C[C@]4(C)[C@H]3[C@@H](O)C[C@@]21C`, the growth is 13.2% in the experiment on EKVX NSCLC; 41.3% in the experiment on SN12C renal; -4.99% (active) in the experiment with UO-31 renal; 34.5% in the experiment on TK-10 renal; 42.3% with ACHN renal; -16.8% (active) in the experiment on A498 renal. Further, the growth in the experiment on CCRF-CEM leukemia was -28% (active).

`CCCCc1n(Cc2ccc3ccccc3n2)cc[n+]1Cc1ccc2ccccc2n1`: the growth was 50.9% in the experiment on EKVX NSCLC; 4.6% (active) with SN12C renal; 83.5% in the experiment with UO-31 renal; 27.6% in the experiment on TK-10 renal; 96.1% in the experiment with ACHN renal; 7.39% (active) in the experiment with A498 renal. The growth is 23.3% in the experiment on CCRF-CEM leukemia and 14.9% in the experiment on MOLT-4 leukemia.

Consider `CC(=O)OC1Oc2ccccc2-c2oc3nc(=N)n(C)c-3cc21` (centres undefined), for which the growth is 122% in the experiment on EKVX NSCLC; 108% with SN12C renal; 88.6% in the experiment with UO-31 renal; 155% in the experiment on TK-10 renal; 110% in the experiment on ACHN renal; 138% in the experiment on A498 renal. The growth in the experiment on CCRF-CEM leukemia was 77%.

In the case of `C=C(C)c1ccc(/C=N/NC(N)=S)cc1`, the growth is 7.97% (active) with EKVX NSCLC; 93.3% in the experiment with SN12C renal; 78.6% in the experiment with UO-31 renal; 103% with TK-10 renal; 93.2% in the experiment with ACHN renal; 98.4% in the experiment on A498 renal. In addition, the growth in the experiment on CCRF-CEM leukemia is 64%; with MOLT-4 leukemia, 75.3%.

With `c1ccc2c(c1)cnc1ccccc12`, the growth in the experiment with EKVX NSCLC was 115%; in the experiment on SN12C renal, 95.5%; in the experiment on UO-31 renal it was 95.2%; with TK-10 renal, 116%; in the experiment with ACHN renal, 100%; in the experiment on A498 renal it was -7.57% (active). Also, the growth in the experiment on CCRF-CEM leukemia was 97.8%.

As to `NNC(=O)Cc1ccccc1`, the growth in the experiment on EKVX NSCLC is 81.2%; in the experiment with SN12C renal, 93.4%; in the experiment with UO-31 renal, 76.2%; with TK-10 renal, 111%; with ACHN renal it was 78.9%; in the experiment with A498 renal, 97.2%. Also, the values for the growth with CCRF-CEM leukemia and in the experiment on MOLT-4 leukemia were 57.1% and 79.9%, respectively.

For `CN(C)CCOc1nc2c3ccncc3cc(-c3cccc(Cl)c3)c2c2cnccc12`, the growth is 37.4% in the experiment on EKVX NSCLC; 14.9% in the experiment with UO-31 renal; 30.7% in the experiment on TK-10 renal; 14.5% in the experiment on ACHN renal; 29.6% in the experiment on CAKI-1 renal; 35.5% in the experiment on A498 renal. The growth in the experiment with CCRF-CEM leukemia is 3.4% (active); in the experiment on MOLT-4 leukemia, -14.7% (active).

Take `CN(C)CCOc1nc2c3cccnc3cc(-c3cccc(Cl)c3)c2c2ncccc12`: the growth in the experiment on EKVX NSCLC was 34.3%; with UO-31 renal, 38.2%; in the experiment on TK-10 renal, 28.5%; in the experiment with ACHN renal, 6.48% (active); in the experiment on A498 renal it was 43.7%; in the experiment with CCRF-CEM leukemia it was 6.83% (active). Besides, the growth with MOLT-4 leukemia was -9.06% (active).

Consider `COc1ccc([C@@H]2[C@@H](Oc3ccccc3)C(=O)N2c2cc(OC)c(OC)c(OC)c2)cc1F`, for which the growth with EKVX NSCLC is 34.6%; in the experiment on SN12C renal, 24.6%; with UO-31 renal, 24.4%; in the experiment on TK-10 renal, 44.7%; in the experiment on CCRF-CEM leukemia it was 8.73% (active); in the experiment on MOLT-4 leukemia, 6.79% (active).

As for `COC(=O)C1(C)COP(=O)(NC23CC4CC(CC(C4)C2)C3)OC1` (centres undefined), the growth with EKVX NSCLC was 98.4%; in the experiment with SN12C renal, 113%; in the experiment with UO-31 renal it was 87.2%; in the experiment on TK-10 renal, 96.7%; in the experiment on CAKI-1 renal, 103%; in the experiment with A498 renal, 103%. Moreover, the growth in the experiment with CCRF-CEM leukemia is 98.2%; in the experiment with MOLT-4 leukemia, 109%.

As for `CC(=O)Nc1ccc(Cl)cc1Cl`, the growth in the experiment on EKVX NSCLC was 89.9%; in the experiment with SN12C renal it was 101%; in the experiment on UO-31 renal, 76.2%; with TK-10 renal it was 112%; in the experiment on ACHN renal it was 106%; in the experiment with A498 renal, 116%. Also, the growth in the experiment on CCRF-CEM leukemia was 145%; in the experiment with MOLT-4 leukemia, 71.3%.

For the compound `COc1cc(-c2csc(NC(=O)Nc3cccc(C(F)(F)F)c3)n2)cc(OC)c1OC`, the growth is 38.3% with EKVX NSCLC; 46% in the experiment on UO-31 renal; 49.4% with TK-10 renal; 31.3% in the experiment with ACHN renal; 48.2% with CAKI-1 renal; 59.1% with A498 renal. In addition, the growth in the experiment on CCRF-CEM leukemia was 28.1%; in the experiment with MOLT-4 leukemia it was 18.1%.

Take `CNC(=O)c1ccccc1Sc1ccc2c(/C=C/c3ccccn3)n[nH]c2c1`: the growth in the experiment with EKVX NSCLC was 53.8%; in the experiment with SN12C renal, 27.6%; in the experiment on TK-10 renal, 54.8%; with ACHN renal it was 31.2%; with CAKI-1 renal, 30.7%; in the experiment with A498 renal, -23.3% (active). Besides, in the experiment on MOLT-4 leukemia, the growth is 13.4%.

As to `CCCc1n(Cc2ccc3ccccc3c2)c2ccccc2[n+]1Cc1ccc2ccccc2c1`, the growth is -4.84% (active) in the experiment on EKVX NSCLC; -48.4% (active) in the experiment on SN12C renal; -79.7% (active) in the experiment with TK-10 renal; 3.74% (active) with ACHN renal; -17.2% (active) with A498 renal; -32.3% (active) with CCRF-CEM leukemia. The growth with MOLT-4 leukemia is -58.9% (active).
